Only some compounds are listed: those with a hit (about 0.27% of all), similar ones and a draw of the others.
TRPML1 blocker = inhibitors of human TRPML1 channel. TRPML1-inducible cells, Ca2+ dye fluorescence, FDSS; active compounds read low; inhibition of EC80 agonist-evoked calcium signal. AID 624415. activity change, negative = inhibition, % (no concentration beside the values). Q9GZU1. actives 0.02% (n = 390,000); in the data active = activity change below about -50%; inconclusive = between about -30% and that limit;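 note: stimulus is agonist 54-4 at its EC80 concentration; % is set by controls: 0 for no effect and ±100 for the full control effect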
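Tet-induced TRPML1-DL cells loaded with Ca8 no-wash calcium dye were read kinetically on FDSS. Compound addition was followed by EC80 agonist 54-4 (4 uM final); inhibition was read over 110 s.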
TRPV1 PAM = enhances activation of the human vanilloid receptor TRPV1. Q8NER1. actives 0.02% (n = 320,000). TRPV1-expressing cells, Fluo-8 calcium influx, capsaicin EC20 potentiation. AID 540277. potentiation, % at 8.33 µM; in the data active = potentiation above about 80%; inconclusive = between about 30% and that limit; note: 0% is about no effect
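Cells expressing TRPV1 were dye-loaded with Fluo-8 and read kinetically: 10 s baseline, 3 min after compound (agonist portion), then 2 min after EC20 capsaicin (allosteric enhancer portion). Calcium-bound dye fluorescence at 480/520 nm.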
TRPV1 ag = agonists of human vanilloid receptor 1 (TRPV1) | Q8NER1 | TRPV1-expressing cells, Fluo-8 calcium influx, agonist mode | activation, % at 8.33 µM | actives 0.19% (n = 320,000) | AID 540275; in the data active = activation above about 80%; inconclusive = between about 30% and that limit; note: 0% is about no effect
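Fluo-8 calcium influx in TRPV1-expressing cells, kinetic read (ex 480/em 520 nm). Compound added and read 3 min for agonist activity, followed by capsaicin at EC20 final and 2 min further read for enhancement.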
TRPML1 ag = activates the human TRPML1 channel; Q9GZU1; TRPML1-expressing cells, Ca2+ dye fluorescence, FDSS; activation, % (no concentration beside the values); actives 0.12% (n = 410,000); AID 624414; in the data active = activation above about 50%; inconclusive = mostly about 30% to 49%; note: 0% is about no effect
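TRPML1-DL cells, Tet-induced overnight (~16 h, 37 degrees C), loaded 45-90 min at room temperature with Ca8 no-wash calcium dye plus quencher. FDSS fluorescence: 10 s baseline, compound pin-transfer, 110 s agonist read, then EC80 54-4 (4uM final) and 110 s antagonist read.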
An asterisk follows results filed as active.

What do the screens show for `COc1ccc(NC(=O)C2CC2)cc1S(=O)(=O)N1CCOCC1`?
TRPML1 blocker: 0.6; TRPV1 PAM: -6.0; TRPV1 ag: 0.5; TRPML1 ag: -0.3

Results for O=C1c2cc([N+](=O)[O-])ccc2-c2ncccc21 ?
TRPML1 blocker: -57.0*; TRPV1 PAM: -1.4; TRPV1 ag: 1.9; TRPML1 ag: 0.7

Results for C=CCN1C(=O)C2(/C(=C(\O)c3ccc4c(c3)OCCO4)C(=O)C(=O)N2CCCOC)c2ccccc21 (centres undefined) ?
TRPML1 blocker: -0.2; TRPV1 PAM: -17.1; TRPV1 ag: 3.0; TRPML1 ag: -0.6

What do the screens show for `CCCCNc1c(-c2ccc(OC)c(SC3CCCCC3)c2)nc2cc(C)ccn12`?
TRPML1 blocker: 7.8; TRPV1 PAM: 5.7; TRPV1 ag: 87.7*; TRPML1 ag: -0.3

How did COc1cccc(-c2nnc3sc(-c4ccccc4)nn23)c1 do in these assays?
TRPML1 blocker: 5.3; TRPV1 PAM: -10.3; TRPV1 ag: 27.5; TRPML1 ag: -0.3

Results for O=c1oc2c3c4c(cc2c(C(F)(F)F)c1CCN1CCOCC1)CCCN4CCC3 ?
TRPML1 blocker: -26.4; TRPV1 PAM: inconclusive; TRPV1 ag: 17.2; TRPML1 ag: 91.2*

How did COc1ccc2c(c1)CCc1c(C(=O)N3CCCc4ccccc43)noc1-2 do in these assays?
TRPML1 blocker: -1.5; TRPV1 PAM: 0.6; TRPV1 ag: 4.6; TRPML1 ag: 5.1

What do the screens show for `Cc1ccc(C)c(N2CCN(C(=O)c3cnn(C(C)(C)C)c3C3CCN(C(=O)OC(C)(C)C)CC3)CC2)c1`?
TRPML1 blocker: -26.1; TRPML1 ag: 50.8*

Results for CC1(C)Oc2ccc(/C=C/C(=O)N3CCOCC3)c(O)c2C(N2CCOCC2)C1O (centres undefined) ?
TRPV1 PAM: 0.9; TRPV1 ag: 2.5

What do the screens show for `CC(=O)Nc1ccc2c(c1)nc(CCN1CCOCC1)n2C`?
TRPML1 blocker: 6.7; TRPV1 PAM: -0.7; TRPV1 ag: -1.9; TRPML1 ag: -0.5

How did O=C(N/N=C\c1ccc(Cl)s1)c1ccc(Cn2cccn2)o1 do in these assays?
TRPML1 blocker: -3.5; TRPV1 PAM: -23.1; TRPV1 ag: inconclusive; TRPML1 ag: -0.1

How did CCC(=O)NC(c1ccc(OC)cc1)c1cc(Cl)c2cccnc2c1O (centres undefined) do in these assays?
TRPML1 blocker: -6.7; TRPV1 PAM: 9.4; TRPV1 ag: 84.3*; TRPML1 ag: 3.2

What do the screens show for `CCOC(=O)[C@H]1[C@H]2COc3ccc(OC)cc3[C@@H]2N2C(=O)c3cc(F)c(F)cc3NC(=O)[C@@]12C`?
TRPML1 blocker: 1.2; TRPV1 PAM: inconclusive; TRPV1 ag: 92.4*; TRPML1 ag: -0.1

What do the screens show for `O=C(Nc1cccc([N+](=O)[O-])c1)N1CCN(c2ccccc2)CC1`?
TRPML1 blocker: 12.6; TRPV1 PAM: -16.9; TRPV1 ag: 100.4*; TRPML1 ag: -0.8

What do the screens show for `COc1ccc(C(=O)Nc2ccc(Nc3ccccc3)cc2)cc1[N+](=O)[O-]`?
TRPV1 PAM: -1.7; TRPV1 ag: 1.3

Results for Cc1ccc(OCCNC(=O)Cc2ccc(F)cc2)cc1 ?
TRPML1 blocker: 24.5; TRPV1 PAM: -13.5; TRPV1 ag: 84.3*; TRPML1 ag: 3.1

What do the screens show for `CN(CC(=O)Nc1ccccc1Sc1ccccc1)C1CCCCC1`?
TRPML1 blocker: inconclusive; TRPV1 PAM: -10.6; TRPV1 ag: 21.0; TRPML1 ag: 60.2*

What do the screens show for `Oc1ccccc1N=Cc1c(O)ccc2ccccc12`?
TRPML1 blocker: 13.0; TRPV1 PAM: -5.8; TRPV1 ag: 97.0*; TRPML1 ag: 14.3

How did Cc1ccc(CN2C(=O)C(CC(C)C)Nc3ncnc(N4CCN(c5ccccn5)CC4)c32)cc1 (centres undefined) do in these assays?
TRPML1 blocker: -2.0; TRPV1 PAM: -15.5; TRPV1 ag: 81.2*; TRPML1 ag: 0.0

Results for Cc1c(NS(=O)(=O)c2ccc3c(c2)NC(=O)CC(=O)N3)cccc1[N+](=O)[O-] ?
TRPML1 blocker: 9.2; TRPV1 PAM: 2.0; TRPV1 ag: 0.2; TRPML1 ag: 0.2

How did C(=Nc1ccccc1)c1ccc[nH]1 do in these assays?
TRPML1 blocker: 8.2; TRPML1 ag: 1.3

What do the screens show for `COc1ccc(-n2c(Cc3cc(=O)[nH]c(=O)[nH]3)nnc2SCC(=O)N2CCCC2)cc1`?
TRPML1 blocker: -1.8; TRPML1 ag: -0.1
